The target of assay [1] is Lysosomal acid glucosylceramidase (Homo sapiens) (UniProt P04062). The assay can be described thus: Glucocerebrosidase-p2 (AID 348; in the data active means potency below about 10 µM; further: potency means the concentration at half of the fitted maximal effect). Particulars: purified GBA, blue fluorogenic substrate, 40 min. In short, it runs like this:
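Compounds titrated from 0.6 nM upwards against 0.2 nM enzyme in pH 5.9 citric acid/KH2PO4, taurocholate, tween-20; blue fluorogenic substrate 80 uM, 40 min room temperature, stopped and read Ex 365/Em 440 for AC50.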

Assay [2] can be described thus: AP1 Signaling Pathway (AID 357). Further: on the % scale 0 is the no-effect control and ±100 the full control effect. Conditions: ME-180 AP-1-bla reporter, EGF-induced, beta-lactamase ratio, 5 h; at 7.69 µM (top of the series) unless noted. The method, boiled down: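 ME-180 cells with beta-lactamase reporter under AP-1 response element, stimulated with EC50 EGF; compounds tested in titration series, 5 h at 37 °C. CCF4 substrate added 2.5 h at room temperature; 460/530 nm emission ratio gave %activity and AC50.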

The target in assay [3] is Cytochrome P450 1A2 (Homo sapiens) (UniProt P05177). The assay can be described thus: p450-cyp1a2 (AID 410; calls by dose curve; further: potency means the concentration at half of the fitted maximal effect). Particulars: recombinant CYP1A2, luciferin-ME demethylation, luminescence; series mostly up to 57 µM. In short, it runs like this:
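20nM CYP1A2 with 100uM Luciferin-ME (at Km) in 100mM KPO4; compound preincubated 10 min, NADPH regeneration added, 60 min at room temperature. Luciferin quantified by luminescence after detection reagent; normalized to 57 uM furafylline.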

Assay [4] can be described thus: NFAT Signaling Pathway (AID 444).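 Further: carbachol stimulus at about its EC50 of 1 µM final; on the % scale 0 is the no-effect control and ±100 the full control effect.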 Particulars: Jurkat NFAT-bla M1, carbachol, beta-lactamase ratio, 5 h; at 7.69 µM (top of the series) unless noted. In short, it runs like this:
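Jurkat cells carrying an NFAT-driven β-lactamase reporter and co-transfected muscarinic M1 receptor were treated with compound plus carbachol (1 uM final, an EC50 level) for 5 h at 37 °C. CCF4 loading followed for 1 h at RT; 460/530 nm ratio gave %activity.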

Assay [5] in a line: Stat Signaling Pathway (AID 446).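 Further: ME-180 cervical cancer cells given 40 pM IL-6 alongside compound; SIE-controlled beta-lactamase reporter measured as 460/530 nm FRET emission ratio; on the % scale 0 is the no-effect control and ±100 the full control effect.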 Conditions: ME-180 SIE beta-lactamase reporter, IL-6 stimulated, 5 h; at 7.69 µM (top of the series) unless noted. In short, it runs like this: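 ME-180 cells carrying a SIE-driven beta-lactamase reporter are stimulated with 40 pM IL-6 for 5 h at 37C in the presence of compound. The 460/530 nm FRET substrate ratio is read after 2.5 h at RT. Data are normalised to 300 pM IL-6 and to 125 nM JAK inhibitor controls.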

For assay [6], the target named is Glucocorticoid receptor (Homo sapiens) (UniProt P04150). The assay can be described thus: GR-EFC Redistribution (AID 451; calls by dose curve; further: potency means the concentration at half of the fitted maximal effect). Particulars: CHO-K1 GR-EFC translocation, beta-gal luminescence, 2 h. In short, it runs like this: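 CHO-K1 cells stably expressing nuclear-localized β-gal enzyme acceptor and GR fused C-terminally to the enzyme donor fragment; ligand-driven nuclear translocation restores β-gal by complementation. Compounds titrated up to 46 uM final, 2 h at 37 °C; luminescence read.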
Chain of Glucocorticoid receptor (Homo sapiens) (P04150 whole entry, looked up, the tested form may be a part): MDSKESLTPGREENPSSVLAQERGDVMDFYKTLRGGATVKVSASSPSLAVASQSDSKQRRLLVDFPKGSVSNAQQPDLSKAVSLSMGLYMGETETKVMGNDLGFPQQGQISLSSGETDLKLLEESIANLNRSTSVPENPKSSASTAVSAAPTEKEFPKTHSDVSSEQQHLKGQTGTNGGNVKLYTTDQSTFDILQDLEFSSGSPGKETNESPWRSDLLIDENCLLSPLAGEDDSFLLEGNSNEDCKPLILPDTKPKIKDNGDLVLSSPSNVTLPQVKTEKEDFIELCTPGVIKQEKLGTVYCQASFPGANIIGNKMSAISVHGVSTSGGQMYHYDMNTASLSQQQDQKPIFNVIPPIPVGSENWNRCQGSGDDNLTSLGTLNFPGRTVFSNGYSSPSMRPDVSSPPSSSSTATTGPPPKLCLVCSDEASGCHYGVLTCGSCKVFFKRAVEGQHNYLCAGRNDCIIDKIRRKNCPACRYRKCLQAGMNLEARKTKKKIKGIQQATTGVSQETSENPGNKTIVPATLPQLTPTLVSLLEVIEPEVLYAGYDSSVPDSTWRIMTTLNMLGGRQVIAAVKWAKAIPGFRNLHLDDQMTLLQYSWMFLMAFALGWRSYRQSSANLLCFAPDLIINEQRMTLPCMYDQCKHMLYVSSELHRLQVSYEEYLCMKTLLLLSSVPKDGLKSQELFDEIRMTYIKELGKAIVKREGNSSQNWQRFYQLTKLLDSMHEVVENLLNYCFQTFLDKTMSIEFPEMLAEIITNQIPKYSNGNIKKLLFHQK

Assay [7] concerns the target Mitogen-activated protein kinase 10 (Mus musculus) (UniProt Q61831). Put plainly: JNK3 AlphaScreen Assay (AID 530).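 Further: kinase came from lysate of stimulated human HepG2 cells; signal reports phosphorylation of biotinylated GST-cJun 1-79 at Ser73 with 10 µM ATP; on the % scale 0 is the no-effect control and ±100 the full control effect.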 Particulars: JNK3 lysate, c-Jun phosphorylation; series mostly up to 57.1 µM. The method, boiled down: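 Inhibitors reduce antibody binding to phosphorylated biotin-cJun, lowering AlphaScreen luminescence. Lysates from HepG2 cells pre-activated by IL-1beta plus TNF-alpha supplied JNK3; compounds were titrated.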
(Bead proximity is the source of the signal in Alpha formats.)

Assay [8] addresses 3',5'-cyclic-AMP phosphodiesterase 4B (Homo sapiens) (UniProt Q07343). Put plainly: qHTS Assay for Inhibitors of PDE-IV (AID 607; active means well fitted activation curve with a large enough effect in the main read-out, with a control signal flat, not every such curve was filed as active; further: % of control where 0% means no effect). Particulars: HEK293 ACTOne CNG channel cells, membrane potential fluorescence; series mostly up to 22.9 µM. In short, it runs like this: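 HEK293 ACTOne cells with CNG channel (1000/well), endogenous PDE4; membrane potential dye, compounds up to 22.9 uM final. Fluorescence Ex 535/Em 590; RO 20-1724 (100 uM final) as reference.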
(In general: Quantitative high-throughput screening tests each substance at several concentrations.)

Assay [9] deals with Cytochrome P450 3A4 (Homo sapiens) (UniProt P08684). Put plainly: qHTS Assay for Activators of Cytochrome P450 3A4 (AID 885; active means well fitted curve in the direction sought with a large enough effect; an effect the other way counts as inactive or inconclusive; further: nearly all actives have a fitted effect of over 65% in size). Conditions: recombinant CYP3A4, Luciferin-PPXE luminescence, 60 min; series mostly up to 57.1 µM. In short, it runs like this: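 Human CYP3A4 (20 nM) with Luciferin-PPXE at 25 uM (its KM) in 200 mM KPO4; 10 min compound preincubation, then NADPH regeneration and 60 min reaction at RT. Luciferin read by luminescence; normalized to 57 uM ketoconazole full inhibition.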
Chain of Cytochrome P450 3A4 (Homo sapiens) (P08684 whole entry, looked up): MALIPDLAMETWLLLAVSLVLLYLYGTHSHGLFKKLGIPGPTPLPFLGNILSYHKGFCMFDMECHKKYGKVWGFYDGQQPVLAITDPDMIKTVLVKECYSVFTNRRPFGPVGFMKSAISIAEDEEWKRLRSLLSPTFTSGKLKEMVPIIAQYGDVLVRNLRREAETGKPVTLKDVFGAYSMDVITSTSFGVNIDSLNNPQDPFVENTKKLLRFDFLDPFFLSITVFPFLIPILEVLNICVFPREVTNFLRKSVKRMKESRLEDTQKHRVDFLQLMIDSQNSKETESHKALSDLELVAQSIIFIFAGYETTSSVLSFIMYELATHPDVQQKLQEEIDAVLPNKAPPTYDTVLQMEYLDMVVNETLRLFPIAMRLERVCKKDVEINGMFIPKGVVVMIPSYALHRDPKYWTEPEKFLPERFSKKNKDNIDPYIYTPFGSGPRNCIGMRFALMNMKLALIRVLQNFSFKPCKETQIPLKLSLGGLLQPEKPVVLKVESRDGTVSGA

In assay [10] the target is Cytochrome P450 2D6 (Homo sapiens) (UniProt P10635). The assay can be described thus: qHTS Assay for Inhibitors and Substrates of Cytochrome P450 2D6 (AID 891; active means well fitted curve in the direction sought with a large enough effect; an effect the other way counts as inactive or inconclusive; further: potency means the concentration at half of the fitted maximal effect; nearly all actives have a fitted effect of over 60% in size). Conditions: recombinant CYP2D6, luciferin-ME EGE luminescence; series mostly up to 57.1 µM. The method, boiled down:
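Human CYP2D6 (5 nM) with 30 uM Luciferin-ME EGE (at Km) in 100 mM KPO4, compound preincubated 10 min, then NADPH regeneration system for 60 min at room temperature. Luciferin read by luminescence; normalized to 1.43 uM quinidine.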

Assay [11] is described as follows: qHTS Assay for Lipid Storage Modulators (AID 1519; calls by dose curve). Conditions: Drosophila S3 cells, BODIPY lipid droplet/cell ratio, laser cytometry, cells loaded with oleic acid; for activity change, negative = inhibition: at 57.5 µM (top of the series). In short, it runs like this:
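Cells seeded at 5,000 per well were treated with compounds over a concentration series and loaded with oleic acid (400 uM, as added). Lipid droplet fluorescence (488 nm excitation, 500-530 nm channel) was read by laser-scanning cytometry and normalized to 20 uM Triacsin C.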

Assay [12] can be described thus: Primary qHTS for small molecule stabilizers of the endoplasmic reticulum resident proteome: Secreted ER Calcium Modulated Protein (SERCaMP) assay (AID 1508630; active means well fitted curve in the direction sought with a large enough effect; an effect the other way counts as inactive or inconclusive; further: on the % scale 0 is the no-effect control and ±100 the full control effect). Particulars: SH-SY5Y GLuc-SERCaMP (Gaussia luciferase released on ER calcium loss) secretion, thapsigargin, luminescence; series mostly up to 38.4 µM. The method, boiled down:
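GLuc-SERCaMP-expressing SH-SY5Y cells, pretreated 16 h with compound, are challenged with thapsigargin to empty ER calcium stores; after 4 h, coelenterazine is added directly to the medium and luminescence is imaged.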

Where [13] appears, read: measured here: cell count channel max response.
Where [14] appears, read: measured here: lipid channel max response.

The structures appear in SMILES notation. Results filed as inconclusive are left out. Calls of active or inactive are those of the source. Unless noted, the call rests on the fitted dose curve; in most records, active means well fitted curve in either direction with a large enough effect (not every such curve was filed as active); inconclusive means small, poorly fitted or top-dose-only effect, or another doubt; inactive means flat fitted curve, though single readings scatter.

Chain of 3',5'-cyclic-AMP phosphodiesterase 4B (Homo sapiens) (Q07343 whole entry, looked up): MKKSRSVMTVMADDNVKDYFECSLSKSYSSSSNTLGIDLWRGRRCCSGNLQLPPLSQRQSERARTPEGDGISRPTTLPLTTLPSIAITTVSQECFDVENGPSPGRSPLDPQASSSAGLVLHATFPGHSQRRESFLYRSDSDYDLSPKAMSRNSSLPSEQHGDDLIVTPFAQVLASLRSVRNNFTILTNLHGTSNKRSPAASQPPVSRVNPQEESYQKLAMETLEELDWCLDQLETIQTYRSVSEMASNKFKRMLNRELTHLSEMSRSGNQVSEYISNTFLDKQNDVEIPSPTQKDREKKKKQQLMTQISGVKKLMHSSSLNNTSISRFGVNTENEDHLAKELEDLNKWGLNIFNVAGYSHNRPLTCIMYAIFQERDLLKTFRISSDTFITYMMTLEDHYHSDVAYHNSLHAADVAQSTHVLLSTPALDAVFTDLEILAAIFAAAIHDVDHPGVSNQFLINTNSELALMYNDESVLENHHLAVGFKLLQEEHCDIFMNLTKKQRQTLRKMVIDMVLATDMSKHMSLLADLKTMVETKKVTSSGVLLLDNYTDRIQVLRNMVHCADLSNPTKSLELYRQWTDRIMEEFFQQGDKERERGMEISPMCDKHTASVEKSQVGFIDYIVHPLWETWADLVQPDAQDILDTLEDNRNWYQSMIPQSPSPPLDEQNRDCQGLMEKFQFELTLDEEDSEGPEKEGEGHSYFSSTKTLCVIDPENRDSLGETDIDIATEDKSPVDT
Chain of Cytochrome P450 1A2 (Homo sapiens) (P05177 whole entry, looked up): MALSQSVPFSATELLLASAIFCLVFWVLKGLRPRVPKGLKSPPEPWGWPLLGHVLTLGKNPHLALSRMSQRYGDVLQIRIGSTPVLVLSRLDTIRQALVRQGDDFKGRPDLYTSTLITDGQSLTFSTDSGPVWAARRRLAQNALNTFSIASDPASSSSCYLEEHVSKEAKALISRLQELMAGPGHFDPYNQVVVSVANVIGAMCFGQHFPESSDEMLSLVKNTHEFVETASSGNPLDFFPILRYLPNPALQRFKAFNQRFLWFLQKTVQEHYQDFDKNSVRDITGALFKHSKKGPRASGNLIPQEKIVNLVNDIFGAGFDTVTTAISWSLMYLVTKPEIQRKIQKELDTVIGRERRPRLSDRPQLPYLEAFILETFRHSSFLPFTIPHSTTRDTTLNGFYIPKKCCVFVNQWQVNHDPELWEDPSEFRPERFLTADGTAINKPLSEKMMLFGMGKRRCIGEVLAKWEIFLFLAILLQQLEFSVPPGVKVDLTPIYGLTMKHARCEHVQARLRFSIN
Chain of Lysosomal acid glucosylceramidase (Homo sapiens) (P04062 whole entry, looked up): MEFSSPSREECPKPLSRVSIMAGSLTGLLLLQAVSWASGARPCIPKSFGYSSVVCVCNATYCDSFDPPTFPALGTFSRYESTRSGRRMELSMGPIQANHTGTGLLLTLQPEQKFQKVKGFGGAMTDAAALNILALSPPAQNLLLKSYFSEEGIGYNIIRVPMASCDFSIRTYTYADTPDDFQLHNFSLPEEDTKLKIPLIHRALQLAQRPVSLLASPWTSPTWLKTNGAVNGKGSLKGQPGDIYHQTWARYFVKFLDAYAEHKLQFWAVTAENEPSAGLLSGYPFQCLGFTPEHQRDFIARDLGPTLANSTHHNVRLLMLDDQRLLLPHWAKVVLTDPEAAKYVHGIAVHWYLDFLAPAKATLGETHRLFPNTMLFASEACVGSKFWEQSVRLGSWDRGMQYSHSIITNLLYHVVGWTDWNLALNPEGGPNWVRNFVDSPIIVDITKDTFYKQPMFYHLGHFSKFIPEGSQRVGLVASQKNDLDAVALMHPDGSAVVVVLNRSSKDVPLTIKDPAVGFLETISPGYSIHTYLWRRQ
Chain of Cytochrome P450 2D6 (Homo sapiens) (P10635 whole entry, looked up): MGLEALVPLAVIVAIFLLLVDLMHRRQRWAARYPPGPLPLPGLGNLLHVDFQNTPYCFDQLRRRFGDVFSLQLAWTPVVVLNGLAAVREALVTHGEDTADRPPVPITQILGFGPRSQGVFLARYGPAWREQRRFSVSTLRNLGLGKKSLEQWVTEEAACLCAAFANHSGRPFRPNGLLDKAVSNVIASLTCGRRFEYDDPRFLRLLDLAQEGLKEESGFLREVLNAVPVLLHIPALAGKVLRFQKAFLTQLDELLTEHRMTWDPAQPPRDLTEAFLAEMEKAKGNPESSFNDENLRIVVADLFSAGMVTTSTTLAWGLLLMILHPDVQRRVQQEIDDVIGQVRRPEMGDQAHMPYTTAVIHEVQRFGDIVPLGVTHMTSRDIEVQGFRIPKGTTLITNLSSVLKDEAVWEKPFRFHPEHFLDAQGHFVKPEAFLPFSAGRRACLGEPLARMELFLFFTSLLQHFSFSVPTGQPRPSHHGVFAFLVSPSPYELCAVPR

In the case of `CC(C)CN1CC[C@@]2(CCCN(S(=O)(=O)c3ccccc3)C2)C1`, the Potency was > 11.4 µM (inactive) in [1], 25.1 µM (active) in assay [3], > 46 µM (inactive) in assay [6] and 0.501 µM (active) in assay [10]. Also, the activity change, negative = inhibition in assay [2] is 1.83% (inactive); in [4], -7.95% (inactive); in [11] it was 4.19% (inactive). In addition, in assay [5], the activity, negative = inhibition was -0.418% (inactive). Moreover, in assay [7], the outcome was inactive. Moreover, the Potency result in [8], in assay [9] and in assay [12] was “inactive” in each case. In addition, the max response in assay [11] (setting [13]) worked out at 1.96%; in assay [11] (setting [14]), 9.28%.

Take `COc1ccc(NC(=O)N2CC[C@@]3(CCCN(C(=O)c4cccn4C)C3)C2)cc1`: the Potency in [1] is > 11.4 µM (inactive); in assay [6], > 46 µM (inactive). Moreover, the activity change, negative = inhibition is -0.362% (inactive) in assay [2], 4.79% (inactive) in assay [4] and 2.71% (inactive) in assay [11]. The Potency result in [3], in assay [8], in assay [9] and in assay [12] was “inactive” each time. For the same compound, the activity, negative = inhibition in assay [5] was 8.48% (inactive). For the same compound, the compound was called inactive in assay [7]. The results for the max response in assay [11] (setting [13]) and in [11] (setting [14]) were 12% and 14.4%, respectively.

Consider `COC(=O)N1CCC2(CCCN(Cc3ccccc3OC)C2)CC1`, for which the Potency is > 11.4 µM (inactive) in assay [1], > 46 µM (inactive) in [6] and 3.16 µM (active) in assay [10]. Further, the activity change, negative = inhibition is -7.44% (inactive) in assay [2], -73.7% (active) in [4] and -2.47% (inactive) in assay [11]. In addition, the Potency entry in assay [3], in [8], in assay [9] and in assay [12] was “inactive” throughout. The activity, negative = inhibition in assay [5] is -10.7% (inactive). For the same compound, the call in assay [7] was inactive. The max response in [11] (setting [13]) is 15.3%; in assay [11] (setting [14]), 15.9%.

With `CC(C)NC(=O)N1CCC2(CC1)CCN(C(=O)c1ccncc1)CC2`, the Potency in assay [1] is > 11.4 µM (inactive); in [6] it was > 46 µM (inactive). For the same compound, the activity change, negative = inhibition in assay [2] is -7.19% (inactive); in assay [4], 1.59% (inactive); in assay [11], -0.818% (inactive). Besides, the Potency result in assay [3], in [8], in assay [9] and in [12] was “inactive” throughout. The activity, negative = inhibition in assay [5] is -8.96% (inactive). Moreover, in [7], the compound was called inactive. The max response in assay [11] (setting [13]) was determined as 9.1%; in assay [11] (setting [14]), 9.91%.

Take `CC(=O)N1CCC[C@@]2(CCN(c3ccncc3)C2)C1`: the Potency in assay [1] is > 11.4 µM (inactive); in assay [6], > 46 µM (inactive). Also, the activity change, negative = inhibition is 2.82% (inactive) in assay [2], 3.22% (inactive) in [4] and 2.25% (inactive) in assay [11]. The Potency result in assay [3], in assay [8], in [9] and in assay [12] was “inactive” each time. Also, the activity, negative = inhibition in [5] was -0.448% (inactive). Further, the result in assay [7] was inactive. Further, the max response worked out at 8.59% in [11] (setting [13]) and 14.8% in [11] (setting [14]).

Turning to `CC(=O)N1CCC2(CCCN(c3ccccc3)C2)CC1`, the Potency in [1] is > 11.4 µM (inactive); in [6] it was > 46 µM (inactive). The activity change, negative = inhibition in assay [2] is -11.7% (inactive); in assay [4] it was 9.86% (inactive); in assay [11], 1.01% (inactive). The Potency entry in [3], in [8], in assay [9] and in assay [12] was “inactive” in each case. Further, the activity, negative = inhibition in assay [5] is -0.0216% (inactive). Moreover, the call in assay [7] was inactive. Also, the max response in [11] (setting [13]) amounted to 9.92%; in assay [11] (setting [14]), 12.8%.

In the case of `CS(=O)(=O)N1CCC2(CC1)CN(C(=O)Nc1cccc(C#N)c1)C2`, the Potency is > 11.4 µM (inactive) in assay [1] and > 46 µM (inactive) in assay [6]. Also, the activity change, negative = inhibition is -6.48% (inactive) in assay [2], 14.4% (inactive) in assay [4] and 1.36% (inactive) in [11]. Further, the Potency entry in assay [3], in assay [8], in assay [9] and in [12] was “inactive” in each case. Besides, in assay [5], the activity, negative = inhibition is -5.8% (inactive). In addition, in assay [7], the result was inactive. In addition, the max response in assay [11] (setting [13]) is 4.56%; in [11] (setting [14]) it was 8.61%.

(Values after PubChem BioAssay (NCATS).)
